In PubChem BioAssay (NCI):
About 79,000 compounds went through this panel and 15% of them were active in at least one assay; those are over-represented in the sample as a whole. Active and inactive are the calls of the source. Rule as the data show it: active = growth inhibition above about 70%; inactive = the rest.

What was measured:
[1] = NCI Yeast Anticancer Drug Screen. Data for the rad52 strain (AID 147);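 also: 0% = growth of vehicle-treated control cultures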; settings: S. cerevisiae rad52 mutant growth inhibition, active compounds read high
Outline: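 Read-out: growth inhibition versus vehicle-treated controls. Cells were a DNA repair-deficient yeast strain treated with compounds.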

[2] = NCI Yeast Anticancer Drug Screen. Data for the wt1 strain (AID 149);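 also: 0% = growth of vehicle-treated wt1 cultures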; settings: S. cerevisiae wt1 strain (SPY 50644) growth inhibition, active compounds read high
Outline: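 Measured: growth of wt1 yeast under compound versus vehicle treatment, reported as inhibition.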

[3] = NCI Yeast Anticancer Drug Screen. Data for the rad50EPP+ strain (AID 151);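 also: 0% = growth of vehicle-treated control cultures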; settings: S. cerevisiae rad50 mutant strain, active compounds read high
Outline: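 Growth inhibition read against vehicle controls in rad50EPP+ yeast, a strain altered in DNA damage repair, after compound exposure.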

[4] = NCI Yeast Anticancer Drug Screen. Data for the mgt1 strain (AID 153); settings: S. cerevisiae mgt1 mutant growth inhibition, active compounds read high
Outline: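 mgt1 yeast grown with test compound; read-out is growth inhibition versus vehicle-treated cultures.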

[5] = NCI Yeast Anticancer Drug Screen. Data for the rad50 strain (AID 155);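 also: 0% = growth of vehicle-only cultures of the same strain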; settings: S. cerevisiae rad50 strain growth inhibition, active compounds read high
Outline: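 Growth of the mutant yeast was measured after compound exposure and referenced to vehicle-treated cultures.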

[6] = NCI Yeast Anticancer Drug Screen. Data for the mec2-1 strain (AID 157); settings: S. cerevisiae mec2-1 strain, active compounds read high
Outline: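 Yeast mec2-1 mutant treated with compound. Readout: growth inhibition vs vehicle controls.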

[7] = NCI Yeast Anticancer Drug Screen. Data for the rad14 strain (AID 159);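 also: 0% = growth of vehicle-treated control cultures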; settings: S. cerevisiae rad14 strain growth inhibition, active compounds read high
Outline: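 Here, inhibition of yeast growth was measured after compound exposure, using a strain with a genetic defect in DNA damage repair and vehicle-treated cultures as the reference.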

[8] = NCI Yeast Anticancer Drug Screen. Data for the sgs1 mgt1 strain (AID 161);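 also: 0% = growth of cultures given vehicle only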; settings: S. cerevisiae sgs1 mgt1 strain, active compounds read high
Outline: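 Inhibition of yeast growth, normalised to vehicle-treated controls, is reported for a strain bearing genetic alterations in DNA damage repair.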

[9] = NCI Yeast Anticancer Drug Screen. Data for the CLN2oe strain (AID 163);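 also: 0% = growth of vehicle-only control cultures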; settings: S. cerevisiae CLN2oe strain, active compounds read high
Outline: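 Read-out: yeast growth inhibition, expressed relative to vehicle-only controls. The strain bears an engineered cell-cycle alteration.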

[10] = NCI Yeast Anticancer Drug Screen. Data for the cln2 rad14 strain (AID 165);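 also: 0% = growth equal to vehicle treated cultures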; settings: S. cerevisiae cln2 rad14 strain, active compounds read high
Outline: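 cln2 rad14 yeast strain; compound exposure; growth inhibition read vs vehicle controls.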

[11] = NCI Yeast Anticancer Drug Screen. Data for the bub3 strain (AID 167); settings: S. cerevisiae bub3 mutant strain, active compounds read high
Outline: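 Whole-cell yeast assay. The mutant strain was incubated with compounds, and growth inhibition was determined by comparison with vehicle-treated cells.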

[12] = NCI Yeast Anticancer Drug Screen. Data for the wt2 strain (AID 169);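 also: 0% = growth of vehicle-treated yeast cultures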; settings: S. cerevisiae wt2 strain growth inhibition, active compounds read high
Outline: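 Read-out: growth inhibition versus vehicle-treated control cultures after compound exposure of the yeast strain.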

[13] = NCI Yeast Anticancer Drug Screen. Data for the mlh1 strain (AID 171);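 also: 0% = growth of vehicle-treated control cultures of the same strain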; settings: S. cerevisiae mlh1 strain growth inhibition, active compounds read high
Outline: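 Read-out: growth inhibition versus vehicle controls. Strain: engineered yeast with a defined DNA repair or cell cycle defect, compound-treated.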

[14] = NCI Yeast Anticancer Drug Screen. Data for the mlh1 rad18 strain (AID 175); settings: S. cerevisiae mlh1 rad18 strain growth inhibition, active compounds read high
Outline: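 Yeast w/ defined DNA-repair lesions; compound exposure; growth vs vehicle controls → % inhibition.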

[15] = NCI Yeast Anticancer Drug Screen. Data for the rad18 strain (AID 177); settings: S. cerevisiae rad18 mutant growth inhibition, active compounds read high
Outline: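 Readout: growth inhibition vs vehicle controls. Cells: genetically altered yeast strain, DNA repair defect.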

[16] = at 5.0 µM (retest, dose inferred, filed as 0.5)
[17] = at 50.0 µM (retest, dose inferred, filed as 5.0)

Measured: growth inhibition

CC1CC(C)(C)CC(OCCN2CCCCC2)(c2ccccc2)C1 (stereo not drawn)
active: [1]; at 100.0 µM 84% | [4]; at 100.0 µM 83% | [5]; [17] 89% | [5]; at 50.0 µM 87.8% | [5]; at 100.0 µM 82% | [7]; at 100.0 µM 99% | [8]; [17] 79% | [8]; at 50.0 µM 83.5% | [9]; at 100.0 µM 87% | [11]; [17] 74% | [11]; at 50.0 µM 78.8% | [11]; at 100.0 µM 75% | [12]; at 100.0 µM 80% | [13]; at 100.0 µM 87% | [14]; [17] 79% | [14]; at 50.0 µM 84.8% | [15]; at 100.0 µM 91%
inactive: [1]; at 1.2 µM -1% | [1]; at 3.7 µM 8% | [1]; at 11.0 µM 15% | [1]; at 33.0 µM 25% | [2]; at 1.2 µM 2% | [2]; at 3.7 µM 5% | [2]; at 11.0 µM 12% | [2]; at 33.0 µM 14% | [2]; at 100.0 µM 32% | [3]; at 1.2 µM -5% | [3]; at 3.7 µM 1% | [3]; at 11.0 µM -3% | [3]; at 33.0 µM -3% | [3]; at 100.0 µM -2% | [4]; at 1.2 µM 0% | [4]; at 3.7 µM 2% | [4]; at 11.0 µM 10% | [4]; at 33.0 µM 32% | [5]; at 1.2 µM 3% | [5]; at 3.7 µM 8% | [5]; [16] 28% | [5]; at 11.0 µM 19% | [5]; at 33.0 µM 25% | [6]; at 1.2 µM 0% | [6]; at 3.7 µM 3% | [6]; [16] 4% | [6]; at 11.0 µM 10% | [6]; at 33.0 µM 11% | [6]; [17] 10% | [6]; at 50.0 µM 36.3% | [6]; at 100.0 µM 54% | [7]; at 1.2 µM 7% | [7]; at 3.7 µM 21% | [7]; at 11.0 µM 37% | [7]; at 33.0 µM 62% | [8]; [16] 4% | [9]; at 1.2 µM 2% | [9]; at 3.7 µM 7% | [9]; at 11.0 µM 20% | [9]; at 33.0 µM 50% | [10]; [16] -1% | [10]; [17] 26% | [10]; at 50.0 µM 52.2% | [11]; at 1.2 µM -3% | [11]; at 3.7 µM 4% | [11]; [16] -16% | [11]; at 11.0 µM 17% | [11]; at 33.0 µM 52% | [12]; at 1.2 µM 0% | [12]; at 3.7 µM 5% | [12]; at 11.0 µM 21% | [12]; at 33.0 µM 32% | [13]; at 1.2 µM 1% | [13]; at 3.7 µM 5% | [13]; at 11.0 µM 17% | [13]; at 33.0 µM 15% | [14]; [16] 7% | [15]; at 1.2 µM -3% | [15]; at 3.7 µM 11% | [15]; at 11.0 µM 30% | [15]; at 33.0 µM 55%
